Our source for the outcome and AC50 values is PubChem BioAssay (EPA / NIEHS).

The source made the active and inactive calls. The calls were made as follows: active = hit-call score of the fitted dose curve at least 0.9, where 1 is the maximum; inactive = score below 0.9.

Read-out in the experiment: Vascular endothelial growth factor receptor 2 (Homo sapiens) (UniProt P35968)
Briefly: BSK_4H_VEGFRII: BioMAP Diversity Plus: 4H Assay for Vascular endothelial growth factor receptor 2 (VEGFR2) Biomarker Activity (AID 2283031). Particulars: primary human endothelial cells (HUVEC); actives raise or lower the signal. The protocol:
BSK_4H is a cell-based, multiplexed-readout assay that uses umbilical vein endothelium, a human vascular primary cell, with measurements taken at 24 hours after chemical dosing in a 96-well plate.BSK_4H_VEGFRII is an assay component measured in the BSK_4H assay. It measures VEGFRII antibody related to regulation of gene expression using ELISA technology.Data from the assay component BSK_4H_VEGFRII was analyzed into 1 assay endpoint. This assay endpoint, BSK_4H_VEGFRII, was analyzed with bidirectional fitting relative to DMSO as the negative control and baseline of activity. Using a type of binding reporter, gain or loss-of-signal activity can be used to understand changes in the signaling as they relate to the gene KDR. Furthermore, this assay endpoint can be referred to as a primary readout, because this assay has produced multiple assay endpoints where this one serves a signaling function. To generalize the intended target to other relatable targets, this assay endpoint is annotated to the kinase intended target family, where the subfamily is receptor tyrosine kinase.
The levels of cell surface (or secreted, indicated by the prefix "s") biomarker endpoints were measured by ELISA. Overt cytotoxicity to cells in confluent adherent cultures (all systems other than the BT system) was assessed by measuring total protein levels using sulforhodamine B (SRB) staining in parallel cultures at the time of biomarker measurements, indicated as SRB endpoints. For proliferation assays for adherent cell types, individual cell types are cultured at sub-confluence and relative cell numbers quantified by SRB staining at time points optimized for each system (48 h: 3C and CASM3C systems; 72 h: BT and HDF3CGF systems; 96 h: SAg system). SRB was performed by staining cells with 0.1% SRB after fixation with 10% TCA and reading wells at 560 nm.Viability and proliferation of PBMC (T cells) was quantified by Alamar Blue reduction for the SAg and BT systems. For PBMC viability (referred to as PBMC Cytotoxicity within the assay endpoint names), cells were plated (75,000/well in a 96-well plate) and then chemical samples added for 1 h before addition of activators, SEB and TSST-1 (20 ng/mL final concentration each). Cells were incubated for 90 h. Then, Alamar Blue (20 uL/well) (Invitrogen, Cat DAL1100) was added for 6 h, and the plates were read with a fluorescence microplate reader at 546/580 nm (excitation/emission). For PBMC proliferation, cells were plated and activated as above but incubated for only 16 h prior to addition of Alamar Blue. Plates were read after 6 h.
In the case of `CCCN(C1CCN(C(=O)C2CCNCC2)CC1)[C@@H]1CCc2ccc(OC)cc2C1`, the outcome was inactive.

`CC(C)=CCC/C(C)=C\CO`: the outcome was inactive.

Consider `O=C1CCC(N2C(=O)c3ccccc3C2=O)C(=O)N1` (stereo not given), for which the result was inactive.

Consider `CCNc1ccccc1`, for which the result was inactive.

As to `Clc1nc(Cl)c(Cl)c(Cl)c1Cl`, the outcome was inactive.

Consider `O=c1[nH]c2ccc(S(=O)CCN3CCC(Cc4ccc(F)cc4)CC3)cc2o1` (stereo not given), for which the outcome was inactive.

In the case of `O=P(OC(CCl)CCl)(OC(CCl)CCl)OC(CCl)CCl`, the result was inactive.

Turning to `COC(=O)c1c(Cl)c(Cl)c(C(=O)OC)c(Cl)c1Cl`, the outcome was inactive.

Regarding `COCCOc1cc2cc(C(=O)NC3CCN(C(C)C)CC3)n(CC(=O)Nc3ccc(Cl)cn3)c2cn1`, the outcome was inactive.

On to `Nc1ccc(Nc2ccccc2)cc1`, for which the outcome was inactive.

Consider `C[C@](N)(Cc1ccc(O)c(O)c1)C(=O)O`, for which the result was inactive.

The AC50 is the concentration giving half of the maximal activity seen. Take `CC[C@H](C)C(=O)O[C@H]1C[C@@H](C)C=C2C=C[C@H](C)[C@H](CC[C@@H]3C[C@@H](O)CC(=O)O3)[C@H]21`: the concentration at half-maximal activity (AC50) is 27.3 µM (active).

Regarding `CC(C)=CCCC(C)=CC=O`, the result was inactive.

Turning to `CCC(C)(C)C(=O)O[C@H]1C[C@@H](C)C=C2C=C[C@H](C)[C@H](CC[C@@H]3C[C@@H](O)CC(=O)O3)[C@H]21`, the AC50 is 26.9 µM (active).

Turning to `CCOC(=O)c1ccc(C2CCC(NC[C@H](O)COc3ccc(O)c(NS(C)(=O)=O)c3)CC2)cc1` (stereo not given in full), the outcome was inactive.

Regarding `Cc1ccc(N)cc1O`, the outcome was inactive.

On to `CCOc1cccc(-n2cc(C(=O)N3CCN(c4cc(C(=O)O)c5ccccc5c4)CC3)nc2-c2ccc(C)cc2)c1`, for which the half-maximal activity concentration (AC50) is 18.2 µM (active).

With `C1=CCCC=CCCC=CCC1`, the outcome was inactive.

Consider `CC(O)CN(CCN(CC(C)O)CC(C)O)CC(C)O` (stereo not given), for which the outcome was inactive.

For the molecule `CC(C)CCCCCCCOC(=O)CCCCC(=O)OCCCCCCCC(C)C`, the result was inactive.

For the molecule `CC(C)=CCC/C(C)=C/CO`, the result was inactive.

On to `O=C(NS(=O)(=O)/C=C/c1ccccc1)c1ccc(F)cc1Cl`, for which the result was inactive.

For the molecule `O=C1OC(=O)C2C3C=CC(C3)C12` (stereo not given), the result was inactive.

As for `CCOC(=O)CC(CC(=O)OCC)(OC(C)=O)C(=O)OCC`, the result was inactive.

As to `COc1ccc2sc(C(=O)Nc3nnn[nH]3)c(OC(C)C)c2c1`, the half-maximal activity concentration (AC50) was 17.6 µM (active).

`CCCCC(CC)COC(=O)c1ccc(C(=O)OCC(CC)CCCC)cc1` (stereo not given): the result was inactive.

With `Cc1ccc(O)cc1`, the outcome was inactive.

As for `C=CCCCCCCCCC(=O)O`, the result was inactive.

Take `Cc1ccc(S(=O)(=O)O)cc1C`: the outcome was inactive.

With `CCOCCO`, the outcome was inactive.

As to `COC(=O)c1ccccc1O`, the outcome was inactive.

On to `O=c1n(CC2CO2)c(=O)n(CC2CO2)c(=O)n1CC1CO1` (stereo not given), for which the outcome was inactive.

Take `CCc1cc(SCc2sc(-c3ccc(C(F)(F)F)cc3)nc2CN2CCN(c3ccc(OC)cc3)CC2)ccc1OCC(=O)O`: the AC50 was 4.8 µM (active).

Regarding `Cc1c(-c2cccnc2)c2ccccc2n1CCCCC(=O)O`, the outcome was inactive.

In the case of `CC(C)c1cccc(C(C)C)c1N1C(=O)c2ccc(O)cc2C1=O`, the AC50 is 20 µM (active).

As to `CC(=O)c1ccc2c(c1)[C@H](NC(=O)c1ccc(F)cc1)[C@@H](O)C(C)(C)O2`, the outcome was inactive.

For the molecule `CCCCCCCCCCCCCCCO`, the AC50 is 36.8 µM (active).

As to `Cc1ccc(C)c(O)c1`, the outcome was inactive.

Regarding `O=C(OC[C@H]1O[C@@H](OC(=O)c2cc(O)c(O)c(OC(=O)c3cc(O)c(O)c(O)c3)c2)[C@H](OC(=O)c2cc(O)c(O)c(OC(=O)c3cc(O)c(O)c(O)c3)c2)[C@@H](OC(=O)c2cc(O)c(O)c(OC(=O)c3cc(O)c(O)c(O)c3)c2)[C@@H]1OC(=O)c1cc(O)c(O)c(OC(=O)c2cc(O)c(O)c(O)c2)c1)c1cc(O)c(O)c(OC(=O)c2cc(O)c(O)c(O)c2)c1`, the outcome was inactive.

On to `O=C(O)CC(O)C(=O)O` (stereo not given), for which the result was inactive.
